Assay outcomes deposited in PubChem BioAssay by National Center for Advancing Translational Sciences (NCATS).
This is a sample that favours compounds with a hit; in the whole collection about 10% have one here.
JMJD2A Tudor inh = qHTS Assay for Inhibitors of JMJD2A-Tudor Domain | Lysine-specific demethylase 4A (Homo sapiens), O75164 | AlphaScreen JMJD2A-Tudor / H3K4me3 peptide binding | Potency, µM (top dose mostly 114 µM), most hits filed as inhibitors | hit rate 4.4% among 390,000; note: nearly all actives have a fitted effect of over 50% in size
GLS inh = qHTS for Inhibitors of Glutaminase (GLS); Glutaminase kidney isoform, mitochondrial (Homo sapiens), O94925; GLS enzymatic activity, qHTS titration; Potency, µM (doses to about 45.5 µM), usual class: inhibitors; hit rate 0.21% among 410,000; AID 624170, 2012
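Human kidney-isoform GLS in 45 mM KH2PO4 pH 8.2, 0.02% Tween-20, with compound, started with 1mM L-Glutamine (added stock). Glutamate oxidase/HRP/Amplex red coupled fluorescence read at start and after 30 min at RT.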
BAZ2B block = qHTS Assay for Inhibitors of BAZ2B; Potency, µM (highest dose often 114 µM), hits mostly inhibitors; AlphaScreen BAZ2B-H3K14Ac peptide displacement; hit rate 4.4% among 360,000; note: nearly all actives have a fitted effect of over 60% in size
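BAZ2B (50 nM) with biotin-H3(5-23)K14Ac peptide (50 nM) in PBS pH 7.4, 0.01% Tween-20, preformed 30 min, then compound 30 min at room temperature; top concentration 110uM. AlphaScreen streptavidin donor/nickel chelate acceptor beads (10 ug/mL final), 20 min dark, signal read.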
G9a block = qHTS Assay for Inhibitors of Histone Lysine Methyltransferase G9a | Histone-lysine N-methyltransferase EHMT2 (Homo sapiens), Q96KQ7 | G9a H3K9 monomethylation, AlphaScreen, 2 h | Potency, µM (titrated, usually from 102 µM), hits mostly inhibitors | hit rate 8.8% among 350,000 | AID 504332, 2011; note: nearly all actives have a fitted effect of over 75% in size
Target sequence (Q96KQ7 913-1193 limits assumed): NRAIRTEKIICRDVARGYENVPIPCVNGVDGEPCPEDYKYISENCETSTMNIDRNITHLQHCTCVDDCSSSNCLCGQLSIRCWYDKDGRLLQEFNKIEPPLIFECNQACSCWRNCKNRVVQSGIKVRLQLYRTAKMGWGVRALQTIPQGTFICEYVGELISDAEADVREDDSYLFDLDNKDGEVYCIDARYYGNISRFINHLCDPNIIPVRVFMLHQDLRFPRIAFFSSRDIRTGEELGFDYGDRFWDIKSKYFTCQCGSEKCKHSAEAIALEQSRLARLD
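G9a (20 nM) was preincubated 15 min with compound, then reacted 2 h at room temperature with 500 nM biotin-H3K9 peptide and 20 µM SAM. Monomethyl-H3K9 detected by AlphaScreen using anti-H3K9me1 antibody.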
HP1b binding inh = HTS for Inhibitors of HP1-beta Chromodomain Interactions with Methylated Histone Tails | AlphaScreen HP1-beta / biotin-H3K9me3 peptide binding | Potency, µM (titrated, usually from 114 µM), hits mostly inhibitors | hit rate 0.56% among 390,000; note: nearly all actives have a fitted effect of over 70% in size
Target sequence (P83916 whole entry, looked up): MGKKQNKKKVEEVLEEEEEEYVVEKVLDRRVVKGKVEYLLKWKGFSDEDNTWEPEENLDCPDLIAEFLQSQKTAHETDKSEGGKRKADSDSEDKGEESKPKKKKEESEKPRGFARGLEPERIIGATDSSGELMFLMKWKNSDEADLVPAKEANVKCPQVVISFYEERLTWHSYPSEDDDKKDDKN
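Compound inhibition of the preformed complex between 50 nM HP1-beta and 50 nM biotinylated H3K9me3 peptide was read by AlphaScreen. Buffer was PBS pH 7.4 with 0.01% Tween-20. Incubations ran 30 min at room temperature, with 10 ug/mL donor/acceptor beads.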
Of the large screens only hits and unclear results are named; the others gave an inactive call. Calls come from the whole dose curve; as a rule, active = well fitted curve in the direction sought with a large enough effect; inconclusive = small, poorly fitted or top-dose-only effect, or another doubt; inactive = no such curve, though single readings can be large; an effect the other way counts as inactive or inconclusive.

O=[N+]([O-])c1ccccc1S(=O)(=O)N1CCN(Cc2ccc3c(c2)OCO3)CC1	BAZ2B block 50.1µM, G9a block 10µM, HP1b binding inh 15.8µM
Cc1cccc(S(=O)(=O)NNC(=O)c2cc(-c3ccc(F)cc3)nc3ccccc23)c1	none
CC(C)(C)C1CCC(=NNc2ncc(C(F)(F)F)cc2Cl)CC1 (stereo not given)	BAZ2B block 79µM
OCCN1CCN(Cc2cccc(Oc3ccc(Cl)cc3)c2)CC1	BAZ2B block inconclusive, G9a block inconclusive
CCc1ccc(NC(=O)c2cc(-c3ccc(OC)cc3)on2)cc1	BAZ2B block 56.2µM
COc1ccc(C(=O)N/N=C/c2sc(=O)n(Cc3cccc(C(=O)O)c3)c2Cl)cc1	G9a block inconclusive
COc1ccc(N2CCN(C(=O)CSc3nnc4c(C)cc5c(C)cc(C)cc5n34)CC2)cc1	JMJD2A Tudor inh inconclusive, G9a block inconclusive
O=C(O)c1ccc(S(=O)(=O)/N=C2\C=C(Nc3ccccc3F)C(=O)c3ccccc32)cc1	JMJD2A Tudor inh 40µM, BAZ2B block 22µM, G9a block 13µM, HP1b binding inh 40µM
Cn1ccnc1Sc1ccccc1[N+](=O)[O-]	G9a block inconclusive
C[n+]1ccccc1/C=C/c1ccc(F)c(F)c1	BAZ2B block inconclusive
COc1cc(/C=N/NC(=O)C(=O)N2CCCC2)ccc1O	GLS inh inconclusive
O=C(NC(=S)Nc1ccccc1O)c1cncc(Br)c1	GLS inh inconclusive (no result: BAZ2B block, G9a block)
Cc1ccc2c(c1)C(=O)C(=O)N2CCCOc1ccccc1C	JMJD2A Tudor inh 40µM, HP1b binding inh inconclusive
Cc1cccc(OCC(=O)Nc2ccc(S(=O)(=O)Nc3ccccn3)cc2)c1	none
CC(C)C[C@@H](CN)NC(=O)c1nc[nH]c1C(=O)N[C@@H](CC(=O)O)C(=O)CNC[C@H](C)NC(=O)c1nc[nH]c1C(=O)N[C@@H](CC(=O)O)C(=O)O	JMJD2A Tudor inh 89µM (no result: BAZ2B block, G9a block)
O=C(Nc1ccccc1Br)c1ccc(OC(=S)N2CCOCC2)cc1	none (no result: G9a block)
CC(=O)N1N=C(c2ccc(Br)cc2)OC12CCCC2	none
CCCCOc1ccc(C(=O)N=c2sccn2C)cc1OC	none
CCn1ncc(Br)c1C(=O)Nc1ccccc1OC	JMJD2A Tudor inh 56µM
CC(C)Cc1nc(Cl)c(C#N)c2c1CCCC2	none
COc1cccc(/C=N/Nc2cc(-n3nc(C)cc3-c3ccccc3)ncn2)c1O	none
CC(=O)Oc1ccc(C(=O)Nc2ccc3c(c2)OCCO3)cc1	none
COc1cccc(N2[C@@H](CC(C)=O)c3cc(C(F)(F)F)ccc3S2(=O)=O)c1	none (no result: BAZ2B block, G9a block)
Cc1ccc(C)c(CN2C(=O)C3(OCCCO3)c3ccccc32)c1	none
COC(=O)c1ccccc1CSc1nsc(C)c1C#N	G9a block 16µM
Cc1cc(Nc2ccccc2)c2c([N+](=O)[O-])ccc(C)c2n1	JMJD2A Tudor inh 50.1µM, BAZ2B block 28.2µM, G9a block 11.2µM, HP1b binding inh inconclusive
CCOc1ccccc1NC(=O)c1c(NCc2ccc(C)o2)sc2c1CCCCC2	JMJD2A Tudor inh inconclusive, G9a block 5.01µM
O=C(c1cc(COc2ccc(F)cc2F)on1)N1C[C@H]2CC[C@H]1C2	none
COc1ccc(CN2CCSCC2)cc1C	JMJD2A Tudor inh 8.9µM, BAZ2B block 79µM, G9a block 10µM, HP1b binding inh inconclusive
Cc1sc(NC(=O)C2CCCO2)c(C(N)=O)c1C (stereo not given)	JMJD2A Tudor inh inconclusive, G9a block 7.9µM, HP1b binding inh inconclusive
CN(C)c1ccc(CNC(=O)CCNS(=O)(=O)c2cc(Br)cnc2N)cc1	JMJD2A Tudor inh 32µM, G9a block 35µM
COC(=O)c1ccc(NC(=O)C2CC2)o1	none
NS(=O)(=O)c1ccc(NC(=S)NC2CC2)cc1	G9a block 10µM
CC1=NN(C(N)=S)C(=O)C1N=Nc1cccc(Cl)c1C (stereo not given)	JMJD2A Tudor inh 50µM, BAZ2B block 45µM, HP1b binding inh inconclusive (no result: G9a block)
Cc1ccccc1NC1=C/C(=N\S(=O)(=O)c2ccc(C(=O)O)cc2)c2ccccc2C1=O	JMJD2A Tudor inh 40µM, BAZ2B block 13µM, G9a block 32µM, HP1b binding inh 45µM
O=C(CC1Nc2ccccc2NC1=O)NCCc1ccccc1 (stereo not given)	G9a block 11µM
Cn1c(=O)c(C(=O)COC(=O)c2cc(C(F)(F)F)nc3ccccc23)c(N)n(Cc2ccccc2)c1=O	G9a block inconclusive (no result: JMJD2A Tudor inh, GLS inh, HP1b binding inh)
CC[C@]1(c2cccc(C)c2)C(=O)N(C(=O)OC)N1C(=O)OC	G9a block 40µM
Cc1cccc2sc(N(CCN3CCOCC3)C(=O)CCS(=O)(=O)c3ccccc3)nc12	G9a block 50µM
COc1cc(CNCc2ccccn2)ccc1OCc1c(Cl)cccc1Cl	JMJD2A Tudor inh inconclusive, BAZ2B block 89µM
C=CCn1c(CCc2cc(C(C)(C)C)c(O)c(C(C)(C)C)c2)n[nH]c1=S	JMJD2A Tudor inh inconclusive, G9a block 2µM
CCN(CC(=O)Nc1c(F)cccc1F)C(=O)Cc1ccsc1	none
COC(=O)c1ccc(C(=O)OC)c(NC(=O)c2cnc3n(c2=O)CCS3)c1	none
O=C1c2ccccc2C(=O)N1CCCc1c[nH]c2ccc(Cl)cc12	JMJD2A Tudor inh inconclusive
Cc1cc2c(cc(C(=O)O)n2C)s1	none
COc1ccccc1CCc1nnc(CCC(=O)NCCC2CCCCO2)o1 (stereo not given)	none (no result: JMJD2A Tudor inh, BAZ2B block, G9a block, HP1b binding inh)
O=C(O)Cn1c(-c2ccccc2)nc2ccccc21	G9a block 40µM
C=C(C)CN(CC)C(=O)CSc1ccc(S(=O)(=O)N2CCN(Cc3ccccc3)CC2)cn1	none
CCC1Sc2ccc(S(=O)(=O)CCC(=O)NC3CCCCCC3)cc2NC1=O (stereo not given)	none
Cc1cc(C(F)(F)F)c2c(n1)sc1c(O)cc(=O)[nH]c12	BAZ2B block inconclusive, G9a block inconclusive
